Consider 31 molecules from publication PMC9911399, “Two distinct binding modes provide the RNA-binding protein RbFox with extraordinary sequence specificity”.

Sequences and labels used below:
T1: RBFOX1 RRM (Homo sapiens, UniProt Q9NWB1 109-208)
T1 sequence: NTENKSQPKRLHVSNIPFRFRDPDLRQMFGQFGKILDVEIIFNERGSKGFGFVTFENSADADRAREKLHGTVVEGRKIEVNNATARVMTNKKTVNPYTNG

B1: GGGUUAG (DNA:RNA)
RNA: GGGAGACCGGAAUUCAGAUUGUCCGGGUUAGUUAAAUCCCGUCGUAGCCACCA
DNA 1: CAATCTGAATTCCGGTCTCCC
DNA 2: TGGTGGCTACGACGGGATT
B2: CUGAUGG (DNA:RNA)
RNA: B1 RNA with G25C, G26U, U28A, A30G
DNA 1: CAATCTGAATTCCGGTCTCCC
DNA 2: TGGTGGCTACGACGGGATT
B3: AGAACUG (DNA:RNA)
RNA: B1 RNA with G25A, G27A, U28A, U29C, A30U
DNA 1: CAATCTGAATTCCGGTCTCCC
DNA 2: TGGTGGCTACGACGGGATT
B4: GCAAAGC (DNA:RNA)
RNA: B1 RNA with G26C, G27A, U28A, U29A, A30G, G31C
DNA 1: CAATCTGAATTCCGGTCTCCC
DNA 2: TGGTGGCTACGACGGGATT
B5: UUGCGGA (DNA:RNA)
RNA: B1 RNA with G25U, G26U, U28C, U29G, A30G, G31A
DNA 1: CAATCTGAATTCCGGTCTCCC
DNA 2: TGGTGGCTACGACGGGATT
B6: GGGGCUU (DNA:RNA)
RNA: B1 RNA with U28G, U29C, A30U, G31U
DNA 1: CAATCTGAATTCCGGTCTCCC
DNA 2: TGGTGGCTACGACGGGATT
B7: GGCUUUU (DNA:RNA)
RNA: B1 RNA with G27C, A30U, G31U
DNA 1: CAATCTGAATTCCGGTCTCCC
DNA 2: TGGTGGCTACGACGGGATT
B8: GGGGGCU (DNA:RNA)
RNA: B1 RNA with U28G, U29G, A30C, G31U
DNA 1: CAATCTGAATTCCGGTCTCCC
DNA 2: TGGTGGCTACGACGGGATT
B9: CGGGCUU (DNA:RNA)
RNA: B1 RNA with G25C, U28G, U29C, A30U, G31U
DNA 1: CAATCTGAATTCCGGTCTCCC
DNA 2: TGGTGGCTACGACGGGATT
B10: CGGGGCU (DNA:RNA)
RNA: B1 RNA with G25C, U28G, U29G, A30C, G31U
DNA 1: CAATCTGAATTCCGGTCTCCC
DNA 2: TGGTGGCTACGACGGGATT
B11: CCGGGCU (DNA:RNA)
RNA: B1 RNA with G25C, G26C, U28G, U29G, A30C, G31U
DNA 1: CAATCTGAATTCCGGTCTCCC
DNA 2: TGGTGGCTACGACGGGATT
B12: CGGCUUU (DNA:RNA)
RNA: B1 RNA with G25C, U28C, A30U, G31U
DNA 1: CAATCTGAATTCCGGTCTCCC
DNA 2: TGGTGGCTACGACGGGATT
B13: GCGGGCU (DNA:RNA)
RNA: B1 RNA with G26C, U28G, U29G, A30C, G31U
DNA 1: CAATCTGAATTCCGGTCTCCC
DNA 2: TGGTGGCTACGACGGGATT
B14: GGGCUUU (DNA:RNA)
RNA: B1 RNA with U28C, A30U, G31U
DNA 1: CAATCTGAATTCCGGTCTCCC
DNA 2: TGGTGGCTACGACGGGATT
B15: GUGGGCU (DNA:RNA)
RNA: B1 RNA with G26U, U28G, U29G, A30C, G31U
DNA 1: CAATCTGAATTCCGGTCTCCC
DNA 2: TGGTGGCTACGACGGGATT
B16: CGUCAGA (DNA:RNA)
RNA: B1 RNA with G25C, G27U, U28C, U29A, A30G, G31A
DNA 1: CAATCTGAATTCCGGTCTCCC
DNA 2: TGGTGGCTACGACGGGATT
B17: GGAGUGG (DNA:RNA)
RNA: B1 RNA with G27A, U28G, A30G
DNA 1: CAATCTGAATTCCGGTCTCCC
DNA 2: TGGTGGCTACGACGGGATT
B18: ACAUGGG (DNA:RNA)
RNA: B1 RNA with G25A, G26C, G27A, U29G, A30G
DNA 1: CAATCTGAATTCCGGTCTCCC
DNA 2: TGGTGGCTACGACGGGATT
B19: CCUAGUG (DNA:RNA)
RNA: B1 RNA with G25C, G26C, G27U, U28A, U29G, A30U
DNA 1: CAATCTGAATTCCGGTCTCCC
DNA 2: TGGTGGCTACGACGGGATT
B20: AAUUAGC (DNA:RNA)
RNA: B1 RNA with G25A, G26A, G27U, U29A, A30G, G31C
DNA 1: CAATCTGAATTCCGGTCTCCC
DNA 2: TGGTGGCTACGACGGGATT
B21: UUUAACA (DNA:RNA)
RNA: GGGAGACCGGAAUUCAGAUUGUCCUUUAACAUUAAAUCCCGUCGUAGCCACCA
DNA 1: CAATCTGAATTCCGGTCTCCC
DNA 2: TGGTGGCTACGACGGGATT
B22: GGGACGU (DNA:RNA)
RNA: B1 RNA with U28A, U29C, A30G, G31U
DNA 1: CAATCTGAATTCCGGTCTCCC
DNA 2: TGGTGGCTACGACGGGATT
B23: CGGGUGC (DNA:RNA)
RNA: B1 RNA with G25C, U28G, A30G, G31C
DNA 1: CAATCTGAATTCCGGTCTCCC
DNA 2: TGGTGGCTACGACGGGATT
B24: CCGGUGC (DNA:RNA)
RNA: B1 RNA with G25C, G26C, U28G, A30G, G31C
DNA 1: CAATCTGAATTCCGGTCTCCC
DNA 2: TGGTGGCTACGACGGGATT
B25: GGGUGCU (DNA:RNA)
RNA: B1 RNA with U29G, A30C, G31U
DNA 1: CAATCTGAATTCCGGTCTCCC
DNA 2: TGGTGGCTACGACGGGATT
B26: GGGUGCG (DNA:RNA)
RNA: B1 RNA with U29G, A30C
DNA 1: CAATCTGAATTCCGGTCTCCC
DNA 2: TGGTGGCTACGACGGGATT
B27: AGGGUGC (DNA:RNA)
RNA: B1 RNA with G25A, U28G, A30G, G31C
DNA 1: CAATCTGAATTCCGGTCTCCC
DNA 2: TGGTGGCTACGACGGGATT
B28: GGGGUGC (DNA:RNA)
RNA: B1 RNA with U28G, A30G, G31C
DNA 1: CAATCTGAATTCCGGTCTCCC
DNA 2: TGGTGGCTACGACGGGATT
B29: AGUCCCC (DNA:RNA)
RNA: B21 RNA with U25A, U26G, A28C, A29C, A31C
DNA 1: CAATCTGAATTCCGGTCTCCC
DNA 2: TGGTGGCTACGACGGGATT
B30: CUUCGCU (DNA:RNA)
RNA: B21 RNA with U25C, A28C, A29G, A31U
DNA 1: CAATCTGAATTCCGGTCTCCC
DNA 2: TGGTGGCTACGACGGGATT
B31: GCGUUAG (DNA:RNA)
RNA: B1 RNA with G26C
DNA 1: CAATCTGAATTCCGGTCTCCC
DNA 2: TGGTGGCTACGACGGGATT

Numbering of substitutions follows the chain as printed; changes in the protein carry UniProt numbers. In all, about 16,000 sequences were measured (“ka relative to ugcaugu”: median about 0.0091, highest 2% from about 0.032 on). What follows is part of a selection rich in the highest values, with near analogues and random picks from the rest.

This assay concerns the target T1, RBFOX1 RRM. Briefly: EMSA; HiTS-Eq, 1 nM pool, 10 min; buffer printed only for the single-RNA assays: 10 mM Tris pH 7.5, 150 mM NaCl, 3.4 mM EDTA, 0.001% NP-40, 30 C. The note with it: tags: His6 N-terminal (pET28a); label: 5' 32P. The method, boiled down: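 A pool of RNA with 7 randomized nucleotides, 5′-radiolabelled and with DNA-annealed flanks, was equilibrated at 1 nM for 10 min in 50 µL with purified RbFox RRM, wild type or mutant, across increasing protein concentrations. Free RNA was separated by 8% native PAGE, excised, reverse-transcribed, barcoded by PCR and sequenced. Relative association constants were obtained from read-count changes of each RNA species versus the control reaction and normalised to the cognate motif.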
As to B1, the binding signal was 0.0153 KA relative to UGCAUGU.
B2: the binding signal was 0.0123 KA relative to UGCAUGU.
Next, B3: 0.0109 KA relative to UGCAUGU; B4: 0.0111 KA relative to UGCAUGU; B5: 0.0101 KA relative to UGCAUGU.
For B6 the value was 0.033 KA relative to UGCAUGU.
Next, B7: 0.0115 KA relative to UGCAUGU.
For the molecule B8, the binding signal is 0.0377 KA relative to UGCAUGU.
Take B9: the binding signal was 0.0317 KA relative to UGCAUGU.
On to B10, for which the binding signal was 0.0294 KA relative to UGCAUGU.
Regarding B11, the binding signal is 0.00883 KA relative to UGCAUGU.
Consider B12, for which the binding signal was 0.0187 KA relative to UGCAUGU.
Next, B13: 0.0197 KA relative to UGCAUGU; B14: 0.0244 KA relative to UGCAUGU; B15: 0.0216 KA relative to UGCAUGU.
For B16 the value was 0.00954 KA relative to UGCAUGU; for B17, 0.0151 KA relative to UGCAUGU; for B18, 0.0064 KA relative to UGCAUGU.
Next, B19: 0.00931 KA relative to UGCAUGU; B20: 0.00552 KA relative to UGCAUGU.
B21: the binding signal was 0.00144 KA relative to UGCAUGU.
For B22 the value was 0.0238 KA relative to UGCAUGU.
For B23 the value was 0.0369 KA relative to UGCAUGU; for B24, 0.0149 KA relative to UGCAUGU.
For B25 the value was 0.0276 KA relative to UGCAUGU; for B26, 0.023 KA relative to UGCAUGU; for B27, 0.0198 KA relative to UGCAUGU.
For the molecule B28, the binding signal was 0.0467 KA relative to UGCAUGU.
Regarding B29, the binding signal was 0.0101 KA relative to UGCAUGU.
Next, B30: 0.0136 KA relative to UGCAUGU; B31: 0.0109 KA relative to UGCAUGU.
